Results as given in PubChem BioAssay (NCATS).
Several values for one entry are separate records, joined by “and”; a condition that tells them apart may be missing. Identical values can stand only once. Records with an inconclusive call do not appear. Activity calls are given as the source filed them. Calls follow the shape of the dose curve; as a rule, active = well fitted inhibition curve with a large enough effect; inconclusive = small, poorly fitted or top-dose-only effect; inactive = flat fitted curve, though single readings scatter.

What was measured:
[1] = tested on: HaCat; assay: Cytotoxic Profiling of Annotated Libraries Using Quantitative High-Throughput Screening (AID 1296008); details: Five cell lines viability, CellTiter-Glo ATP luminescence, 48-72 h; max response: active compounds read low
In short: (§1)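 Cytotoxicity was measured as CellTiter-Glo ATP luminescence, read after 10 min at room temperature. Compound treatment of the cells lasted 48 or 72 hr at 37 degrees Celsius in a qHTS format.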

[2] = tested on: NIH3T3; assay: as above; details: Five cell lines viability, CellTiter-Glo ATP luminescence, 48-72 h; max response: active compounds read low
In short: as §1

[3] = tested on: KB-3-1; assay: as above; details: Five cell lines viability, CellTiter-Glo ATP luminescence, 48-72 h; max response: active compounds read low
In short: as §1

[4] = tested on: HACAT; assay: qHTS assay to identify novel small-molecules to repurpose for Merkel cell carcinoma treatment (AID 1296009); details: MCC and control cell lines, CellTiter-Glo viability, 72 h; at 44.8 µM (top of the series) unless noted
In short: (§2)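 After compound transfer in DMSO, plates were kept 72 hr at 37 degree celsius. Luminescent ATP signal from CellTiter-Glo served as viability measure, normalized against DMSO and no-cell controls.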

[5] = tested on: MCC-26; assay: as above; details: MCC and control cell lines, CellTiter-Glo viability, 72 h; series mostly up to 46 µM
In short: as §2

[6] = tested on: MCC-13; assay: as above; details: MCC and control cell lines, CellTiter-Glo viability, 72 h; series mostly up to 46 µM
In short: as §2

[7] = tested on: MKL-1; assay: as above; details: MCC and control cell lines, CellTiter-Glo viability, 72 h; series mostly up to 46 µM
In short: as §2

[8] = tested on: MKL-2; assay: as above; details: MCC and control cell lines, CellTiter-Glo viability, 72 h; series mostly up to 46 µM
In short: as §2

[9] = tested on: HEK293T; assay: as above; details: MCC and control cell lines, CellTiter-Glo viability, 72 h; at 44.8 µM (top of the series) unless noted
In short: as §2

[10] = tested on: NIH3T3; assay: as above; details: MCC and control cell lines, CellTiter-Glo viability, 72 h; at 44.8 µM (top of the series) unless noted
In short: as §2
% is scaled to controls: 0 for no effect and ±100 for the full control effect.
Also: nearly all actives have a fitted effect of over 60% in size.

Nc1ncn([C@@H]2O[C@H](CO)[C@@H](O)[C@H]2O)c(=O)n1
inactive: max response [1] -18.5% | max response [2] -10.9%

c1cc(CN2CCCCC2)cc(OCCCNc2nc3ccccc3s2)c1
inactive: outcome [1] | max response [3] -9.4% | outcome [4] | Potency [5]

CC(=O)[C@@]1(O)CC[C@H]2[C@@H]3CCC4=CC(=O)CC[C@]4(C)[C@H]3CC[C@@]21C
inactive: max response [1] 1.18% | max response [3] -5.68% | max response [2] 2.18% | Potency [6] | Potency [5] | Potency [7] | Potency [8]

C(=C\c1ccccc1)/CN1CCN(C(c2ccccc2)c2ccccc2)CC1
inactive: max response [1] -6.19% | max response [3] 4.11% | max response [2] -6.19% | Potency [6] | Potency [5] | Potency [8]

CCn1cc(C(=O)O)c(=O)c2cc3c(cc21)OCO3
inactive: max response [1] -9.91% | max response [3] -12.7% | max response [2] -23.3% | Potency [6] | Potency [5] | Potency [7] | Potency [8]

CC(C(=O)O)c1ccc(CC2CCCC2=O)cc1 (stereo not drawn)
inactive: max response [1] -3.69% | max response [3] -8.05% | max response [2] -16.1% | outcome [9] | Potency [6] | Potency [5] | Potency [8]

CCN(CC)CCNC(=O)c1cc(S(C)(=O)=O)ccc1OC
inactive: max response [1] -0.825% | max response [3] 6.27% | max response [2] -1.98% | Potency [6] | Potency [5] | Potency [8]

CCCN(CCC)C(=O)C(CCC(=O)O)NC(=O)c1ccccc1 (stereo not drawn)
inactive: max response [1] 4.34% | max response [3] 20.1% | max response [2] -2.14% | outcome [9] | Potency [6] | Potency [5] | Potency [8]

Cc1nc2sccn2c(=O)c1CCN1CCC(=C(c2ccc(F)cc2)c2ccc(F)cc2)CC1
inactive: max response [1] -3.76% | max response [3] -12.7% | max response [2] -6.97% | Potency [6] | Potency [5]

O=C(CCNNC(=O)c1ccncc1)NCc1ccccc1
inactive: max response [1] -22% | max response [3] 4.64% | max response [2] -21.8% | Potency [6] | Potency [5] | Potency [7] | Potency [8]

CCN(CC)CC(=O)Nc1c(C)cccc1C
inactive: max response [1] -2.67% | max response [3] -0.324% | outcome [2] | Potency [6] | Potency [5] | Potency [7] | Potency [8] | outcome [10]

CC(C)(C)NCC(O)c1cc(O)cc(O)c1 (stereo not drawn)
inactive: max response [1] 4.23% | max response [3] -2.33% | max response [2] 3.49% | Potency [6] | Potency [5] | Potency [8]

CNCCCN1c2ccccc2CCc2ccccc21
inactive: outcome [1] | max response [3] -3.48% | outcome [4] | Potency [6] | Potency [5]

NC(=O)N1c2ccccc2C=Cc2ccccc21
inactive: max response [1] -8.83% | max response [3] -5.38% | max response [2] 2.27% | Potency [6] | Potency [5] | Potency [7] | Potency [8]

CNCCC(Oc1ccccc1OC)c1ccccc1 (stereo not drawn)
inactive: max response [1] 1.07% | max response [3] 0.271% | max response [2] -6.28% | Potency [6] | Potency [5] | Potency [8]

COc1cc(C(=O)OCCCN2CCCN(CCCOC(=O)c3cc(OC)c(OC)c(OC)c3)CC2)cc(OC)c1OC
inactive: max response [1] 3.13% | max response [3] -1.09% | max response [2] -3.19% | Potency [6] | Potency [5]

Cc1nc2ccccn2c(=O)c1CCN1CCC(C(=O)c2ccc(F)cc2)CC1
inactive: max response [1] -15.4% | max response [3] -5.16% | max response [2] -5.4% | Potency [6] | Potency [5] | Potency [8]

NC(N)=NC(=O)Cc1c(Cl)cccc1Cl
inactive: max response [1] -14.8% | max response [3] 6.63% | max response [2] 3.43% | Potency [6] | Potency [5] | Potency [7] | Potency [8]

CC(C)[N+](C)(CCOC(=O)C1c2ccccc2Oc2ccccc21)C(C)C
inactive: max response [1] -8.6% | max response [3] -0.425% | outcome [2] | Potency [6] | Potency [5] | outcome [10]

O=C(CCCN1CCC(O)(c2cccc(C(F)(F)F)c2)CC1)c1ccc(F)cc1
inactive: max response [1] 0.0234% | max response [3] -16.4% | Potency [6] | Potency [5] | Potency [7]

C[C@]12CC[C@@H]3c4ccc(O)cc4C[C@@H](CCCCCCCCCS(=O)CCCC(F)(F)C(F)(F)F)[C@H]3[C@@H]1CC[C@@H]2O (stereo partly drawn)
inactive: max response [1] -6.63% | max response [3] 3.54% | max response [2] -7.29% | Potency [6] | Potency [5] | Potency [7]

CC(=O)Nc1nnc(S(N)(=O)=O)s1
inactive: max response [1] 4.4% | max response [3] 1.55% | outcome [2] | Potency [6] | Potency [5] | Potency [7] | Potency [8] | outcome [10]

COC(=O)[C@@H](N)Cc1ccc(O)c(O)c1
inactive: max response [1] 3.62% | max response [3] -3.59% | max response [2] -6.82% | Potency [6] | Potency [5]

COC(=O)[C@H]1[C@H]2C[C@@H]3c4[nH]c5cc(OC)ccc5c4CCN3C[C@H]2C[C@@H](OC(=O)c2cc(OC)c(OC)c(OC)c2)[C@@H]1OC
inactive: max response [1] -6.17% and -7.84% | max response [3] 21.8% and -5.12% | max response [2] -3.91% and -6.42% | Potency [6]

CCCCNc1c(C(=O)OCC)c(C)nc2c1cnn2CC
inactive: max response [1] -1.24% | max response [3] 1.34% | Potency [6] | Potency [5] | Potency [7] | Potency [8]

CN=C(NC#N)NCCSCc1nc[nH]c1C
inactive: outcome [1] | max response [2] -0.832% | outcome [4] | outcome [9] | Potency [6] | Potency [5] | Potency [8]

CCN1CCC[C@H]1CNC(=O)c1c(O)c(Cl)cc(Cl)c1OC
inactive: outcome [1] | max response [2] 1.49% | outcome [4] | outcome [9] | Potency [6] | Potency [5] | Potency [7] | Potency [8]
